# Screens as filed in PubChem.
# A selection: hits, their analogues and other compounds. The true share with any hit is near 5.7%.
# rCAG RNA binder = r(CAG) repeat RNA binding. TO-PRO-1 dye displacement fluorescence. inhibition, % at 3 µM. actives 1.3% (n = 370,000). AID 651821;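 active means inhibition above the plate cutoff, the mean of all test compounds on that plate plus 3 SD, cut at about 35% in these data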;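 further: 0% = DMSO alone and 100% = 100 µM mitoxantrone as full dye displacement; higher means more dye released from RNA so lower well fluorescence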
# Myeloid diff 2 = myeloid differentiation induction. ER-HoxA9 myeloid progenitors, lysozyme-GFP differentiation, flow cytometry. calls only at 10 µM. actives 1% (n = 360,000);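 active means normalized GFP-positive differentiation at or above the plate's own cutoff, the solvent-only control mean plus 3 SD; inconclusive means no clear call, values can overlap the other calls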;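 further: cells exposed to compound for four days before flow analysis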
# MPTP inh = permeability transition pore inhibition; actives 1.4% (n = 360,000); AID 602449; isolated mouse mitochondria, Ca2+ swelling absorbance, 30 min; inhibition, % at 10 µM;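 active means inhibition of 50% or more, scaled per plate between neutral and stimulator controls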;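 further: 0% = DMSO wells given calcium and 100% = 1 mM EGTA wells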
# GRIN3A LBD mod = modulates the human NR3A ligand-binding domain. Tm shift relative to glycine control, % at 25 µM. NR3A LBD differential scanning fluorimetry, Tm shift; 0% = protein alone, 100% = glycine-bound protein. AID 1259313. actives 2.5% (n = 340,000);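 active means melting temperature shift of at least 10% of the positive control shift, at one fixed dose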
# FAS TE block = inhibitors of human fatty acid synthase thioesterase domain; recombinant FAS-TE, OMFH fluorogenic substrate, fluorescence endpoint; inhibition, % at 15 µM; actives 0.67% (n = 360,000); AID 602261;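 active means compounds whose normalised, plate-corrected inhibition of enzyme fluorescence in the single-dose primary screen is 50% or more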;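 further: 0% = DMSO with enzyme and 100% = substrate without enzyme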
# Target sequence (P49327 whole entry, looked up, the tested form may be a part): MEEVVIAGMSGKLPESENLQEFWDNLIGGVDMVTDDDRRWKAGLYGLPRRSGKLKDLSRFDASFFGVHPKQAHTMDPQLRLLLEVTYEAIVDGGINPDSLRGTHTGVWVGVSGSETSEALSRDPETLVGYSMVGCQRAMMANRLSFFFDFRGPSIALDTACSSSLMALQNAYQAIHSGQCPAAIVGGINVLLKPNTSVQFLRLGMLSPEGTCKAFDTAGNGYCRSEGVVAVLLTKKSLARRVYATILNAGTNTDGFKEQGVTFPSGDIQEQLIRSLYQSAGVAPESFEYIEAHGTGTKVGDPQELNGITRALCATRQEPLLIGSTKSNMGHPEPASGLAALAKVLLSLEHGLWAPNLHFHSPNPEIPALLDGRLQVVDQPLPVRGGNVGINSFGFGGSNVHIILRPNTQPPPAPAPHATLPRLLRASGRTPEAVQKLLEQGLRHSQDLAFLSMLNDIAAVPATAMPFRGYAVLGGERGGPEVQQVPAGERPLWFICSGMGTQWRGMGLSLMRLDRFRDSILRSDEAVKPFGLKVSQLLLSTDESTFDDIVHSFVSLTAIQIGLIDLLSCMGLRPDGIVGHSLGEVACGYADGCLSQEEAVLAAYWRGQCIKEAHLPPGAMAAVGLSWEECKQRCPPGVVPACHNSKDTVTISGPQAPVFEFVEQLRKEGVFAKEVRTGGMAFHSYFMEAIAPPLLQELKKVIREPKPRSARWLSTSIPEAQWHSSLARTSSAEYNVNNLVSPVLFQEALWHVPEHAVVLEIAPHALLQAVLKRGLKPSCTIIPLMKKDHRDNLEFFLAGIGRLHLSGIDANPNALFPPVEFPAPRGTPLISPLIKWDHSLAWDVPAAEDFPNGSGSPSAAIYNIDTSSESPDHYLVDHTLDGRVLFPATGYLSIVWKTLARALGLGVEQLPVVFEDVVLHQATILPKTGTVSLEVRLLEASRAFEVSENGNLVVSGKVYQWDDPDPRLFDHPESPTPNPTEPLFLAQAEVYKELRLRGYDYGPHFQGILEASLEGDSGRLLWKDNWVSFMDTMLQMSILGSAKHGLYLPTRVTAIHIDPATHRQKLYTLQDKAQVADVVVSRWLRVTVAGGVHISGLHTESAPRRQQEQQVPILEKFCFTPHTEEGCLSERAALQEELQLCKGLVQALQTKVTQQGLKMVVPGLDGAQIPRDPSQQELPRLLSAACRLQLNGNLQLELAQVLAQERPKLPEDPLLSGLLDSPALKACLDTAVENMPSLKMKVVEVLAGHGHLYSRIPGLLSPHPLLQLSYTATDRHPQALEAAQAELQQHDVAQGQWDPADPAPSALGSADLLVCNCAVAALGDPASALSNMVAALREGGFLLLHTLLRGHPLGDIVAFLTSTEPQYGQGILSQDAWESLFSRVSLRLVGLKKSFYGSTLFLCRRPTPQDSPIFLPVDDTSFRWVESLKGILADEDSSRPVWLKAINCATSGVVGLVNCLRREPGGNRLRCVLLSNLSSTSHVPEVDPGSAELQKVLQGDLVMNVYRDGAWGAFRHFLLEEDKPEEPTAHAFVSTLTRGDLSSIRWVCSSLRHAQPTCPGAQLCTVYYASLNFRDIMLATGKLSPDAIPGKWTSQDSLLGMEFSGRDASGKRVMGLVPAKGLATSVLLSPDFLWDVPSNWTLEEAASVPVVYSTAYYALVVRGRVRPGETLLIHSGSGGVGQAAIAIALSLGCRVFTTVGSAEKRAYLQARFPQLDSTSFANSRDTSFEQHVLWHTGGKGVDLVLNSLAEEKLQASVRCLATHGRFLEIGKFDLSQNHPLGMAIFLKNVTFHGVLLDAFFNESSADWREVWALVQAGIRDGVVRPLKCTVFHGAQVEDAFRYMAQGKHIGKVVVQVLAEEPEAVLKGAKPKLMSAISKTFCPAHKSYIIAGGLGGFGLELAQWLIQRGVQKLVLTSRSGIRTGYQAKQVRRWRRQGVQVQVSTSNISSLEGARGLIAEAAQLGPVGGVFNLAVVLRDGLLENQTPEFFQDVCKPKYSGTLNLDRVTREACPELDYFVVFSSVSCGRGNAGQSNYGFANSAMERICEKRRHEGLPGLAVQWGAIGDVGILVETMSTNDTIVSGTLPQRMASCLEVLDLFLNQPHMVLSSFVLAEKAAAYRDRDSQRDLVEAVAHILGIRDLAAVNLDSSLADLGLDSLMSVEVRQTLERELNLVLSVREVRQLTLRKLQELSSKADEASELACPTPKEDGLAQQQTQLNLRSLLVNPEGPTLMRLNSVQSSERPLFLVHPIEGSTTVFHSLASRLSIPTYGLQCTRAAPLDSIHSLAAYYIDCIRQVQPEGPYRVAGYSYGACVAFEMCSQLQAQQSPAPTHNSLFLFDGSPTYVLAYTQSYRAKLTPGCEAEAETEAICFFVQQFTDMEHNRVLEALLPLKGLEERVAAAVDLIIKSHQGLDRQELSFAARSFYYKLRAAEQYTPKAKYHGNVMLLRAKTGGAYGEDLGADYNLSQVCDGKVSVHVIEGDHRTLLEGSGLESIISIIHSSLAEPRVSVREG
# * marks the source's active call; other numbers are inactive results; i = inactive; ? = inconclusive; . = not tested or not shown; + = active, no number; ! = a repeat was not active.
SMILES,rCAG RNA binder,Myeloid diff 2,MPTP inh,GRIN3A LBD mod,FAS TE block
O=c1nc(Nc2ccccc2)sc2ccc([N+](=O)[O-])cc12,-0.8,i,-0.4,19.9*,0.0
CCc1ccc(C2=CC(c3cc(Br)ccc3F)n3ncnc3N2)cc1 (stereo not given),4.7,+,1.4,-6.8,7.2
COc1ccc(CCn2c(C)c(C(C)=O)c3cc(OC(=O)c4ccco4)ccc32)cc1OC,-2.0,i,-3.9,2.4,20.3
Cc1nc2c(o1)CCc1ccccc1C2N1CCN(C)CC1 (stereo not given),-0.9,i,-0.9,13.0*!,-7.0
Oc1ccc(-c2nc(-c3ccc(O)c(O)c3)cs2)cc1,22.6,i,15.9,21.1*,-8.0
O=c1[nH]c2cc3ccccc3cc2nc1-c1nnnn1C1CCCC1,17.7,+,1.0,.,0.2
COc1ccc(CN(Cc2ccc(C(=O)O)cc2)C(=S)Nc2cccc(C)c2)cc1OC,13.9,i,0.7,12.2*,-6.0
COc1ccc(-c2nnc3ccc(SCC(=O)Nc4nc5ccc(C)cc5s4)nn23)cc1OC,7.7,i,-2.0,13.9*,6.4
O=C(N/N=C/c1ccsc1)c1c[nH]c2ccccc12,1.8,i,-1.5,31.1*,-1.8
[2H]c1c([2H])c([2H])c(-c2nc(N3CCCCCC3)sc2C(=O)c2ccccc2)c([2H])c1[2H],-3.0,i,3.7,-0.2,19.3
CC(C)c1c(C(=O)N/N=C/c2cccs2)nnn1-c1nonc1N,0.4,i,-1.1,7.1,-3.5
CCN1CCCCC(NC(=O)c2ccc(Cl)cc2Cl)C1=O (stereo not given),1.8,.,.,.,.
N#CC1=C(N)N2C(=C(C#N)C1c1ccc(Br)cc1)Nc1ccccc12 (stereo not given),11.1,.,.,22.6*,.
Cc1ccc(S(=O)(=O)N(CC(=O)Nc2ccc(Cl)cc2)C(=O)N2CCN(C)CC2)cc1,1.6,i,1.5,1.7,-6.6
CN(C)CCN=Cc1c(O)n(-c2ccc(S(=O)(=O)N3CCOCC3)cc2)c(=O)c2ccccc12,-1.9,i,-0.8,14.1*,-3.5
Cc1ccc(/C=N/NC(=O)c2nnn(-c3nonc3N)c2CSc2ccc(Cl)cc2)cc1,1.6,i,6.1,26.3*,4.7
O=[N+]([O-])c1cccc(S(=O)(=O)Nc2ccccn2)c1,-0.7,i,-1.2,.,-6.8
NC(=O)c1ncn([C@@H]2O[C@H](C(=O)N[C@H](Cc3ccccc3)C(=O)O)[C@@H](O)[C@H]2O)n1,0.4,.,.,.,.
Cc1ccc(/C=N/NC(=O)c2c[nH]c3ccccc23)o1,.,i,0.4,16.9*,-4.5
O=C1C=C(Nc2ccccc2O)c2ccccc2C1=O,-6.3,i,10.8,-0.8,22.9
Cc1ccc(-n2[nH]c(C)c(/C=N/NC(=O)c3ccc(O)cc3O)c2=O)cc1,.,i,0.5,13.3*,23.4
O=C1c2cccc([N+](=O)[O-])c2C(=O)N1CCO,2.2,+,-0.6,-0.1,-6.2
Cc1cc2c(c(=O)o1)[C@@]1(C(=O)N(C)c3cccc(Br)c31)C1=C(CCCC1=O)O2,0.3,.,.,.,.
COc1ccc2c(C=Nc3c(C)n(C)n(-c4ccccc4)c3=O)c(O)n(Cc3ccco3)c(=O)c2c1,10.3,+!,-1.5,-0.1,26.2
O=C(CSc1nnc2c(n1)[nH]c1ccc(F)cc12)N1CCOCC1,-1.2,i,0.9,1.9,-5.5
SMILES,rCAG RNA binder,Myeloid diff 2,MPTP inh,GRIN3A LBD mod,FAS TE block
C=CCN=C1NC(c2ccc(C(F)(F)F)cc2)C(C(=O)OC)=C(C)N1C (stereo not given),5.3,.,.,.,.
CS(=O)(=O)NNC(=O)Cn1nnc(-c2cc(C(F)(F)F)cc(C(F)(F)F)c2)n1,4.9,i,1.9,-4.0,0.1
NC(=O)c1ncn([C@@H]2O[C@H](CNCc3cnc(N4CCOCC4)nc3)[C@@H](O)[C@H]2O)n1,-0.4,i,0.1,12.7*,-11.6
COc1cccc(S(=O)(=O)NCc2ccc(C(=O)Nc3ccc(Cl)c(Cl)c3)cc2)c1,9.4,i,2.2,25.4*,13.0
COc1ccc(N2C(=O)C3CCCN3C2c2ccc(Cl)cc2)cc1 (stereo not given),0.0,i,-1.2,-0.3,-6.3
COCCCNC(=O)C[C@H]1C[C@@]2(C(=O)OC)C(=C[C@H](COCc3ccccc3)O[C@@H]2C)N(Cc2ccc3c(c2)OCO3)C1=O,1.3,.,.,.,.
Cc1ccc(NC(=O)Nc2cnccn2)cc1,1.7,i,1.2,1.5,-3.5
COc1ccc(NC(=O)c2ccc(-c3ccc([N+](=O)[O-])cc3)o2)cc1OC,1.9,i,2.6,14.4*,12.7
O=C(OCCN1C(=O)c2cccc3c(N4CCOCC4)ccc(c23)C1=O)c1ccc(Cl)cc1Cl,2.9,?,0.4,11.2*,-91.6
CCC(=O)Nc1ccc(/C(C)=N/NC(=O)c2c(-c3ccccc3Cl)noc2C)cc1,1.3,i,-0.8,11.5*,-7.0
CC(=O)Nc1ccc(S(=O)(=O)NC2=C(N3CCN(Cc4ccccc4)CC3)C(=O)c3ccccc3C2=O)cc1,9.2,i,1.8,-4.8,10.0
Cc1[nH]n(-c2ccccc2)c(=O)c1/C=N/NC(=O)c1ccc(O)cc1O,.,i,1.4,10.2*,18.1
CCCN1CCCCC(NC(=O)COCc2ccccc2)C1=O (stereo not given),-2.6,.,.,.,.
Cc1cccc(N2CCN(C(=O)c3ccc4c(c3)NC(=O)C(CSCc3cccc(F)c3)N4)CC2C)c1 (stereo not given),18.6,+,-2.4,1.2,-19.4
CC(OC(=O)c1nn(C)c(=O)c2ccccc12)C(=O)Nc1ccc(S(N)(=O)=O)cc1 (stereo not given),5.0,+,1.7,1.0,-6.0
COc1ccc(NC(=O)/C=C/c2cc(Br)ccc2OC)cc1,6.5,i,-0.4,14.9*,32.5
CCN(C(=O)CSc1ncccn1)c1c(N)n(Cc2ccccc2)c(=O)[nH]c1=O,1.5,i,-0.8,0.8,-8.8
O=C(COC(=O)c1cccc(NS(=O)(=O)/C=C/c2ccccc2)c1)Nc1ccccc1OC(F)F,10.6,i,6.3,18.6*,20.1
CCCNC(=O)c1ccc2c(=O)c(O)c(-c3ccsc3)[nH]c2c1,.,+,2.3,-1.8,-3.4
Cc1ccc(C)c2nc3sc(C(=O)N4CCCc5ccccc54)c(N)c3cc12,7.9,+,2.0,2.6,-33.1
COc1ccc(OC)c(CN2C(=O)CCCC2(C)c2nnnn2C2CCCC2)c1 (stereo not given),0.6,.,.,.,.
CCOC(=O)C1=CCN(S(=O)(=O)c2ccccc2Cl)C1c1ccc(Cl)cc1 (stereo not given),0.0,.,.,.,.
O=C1C(C2=C(O)c3ccccc3C2=O)=Nc2ccccc21,44.1*,+,10.8,-1.3,48.8
Cc1ccc(NS(=O)(=O)c2ccc(NC(=O)c3cccc(NC(=O)C(C)C)c3)cc2)cc1,11.3,i,1.9,18.4*,28.6
COc1ccc([N+](=O)[O-])cc1/C=N/NC(=O)Cc1ccccc1,13.4,i,0.1,-2.0,28.5
